Molecules are shown by their SMILES. Several values for one entry are separate records, joined by “and”; a condition that tells them apart may be missing. Identical values can stand only once. The panel holds about 79,000 compounds, 15% with a hit somewhere; the sample as a whole holds those more often. Some structures have more than one record in an assay (separate samples or runs), and their calls can disagree. Activity calls are given as the source filed them. Rule as the data show it: active = growth inhibition above about 70%; inactive = the rest.

A short description of assay [1]: NCI Yeast Anticancer Drug Screen. Data for the rad50 strain (AID 155).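 Also: 0% = growth of vehicle-only cultures of the same strain.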 The settings on record: S. cerevisiae rad50 strain growth inhibition, stronger effect = higher value. The essentials:
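Compounds were tested on a yeast strain with an engineered DNA damage repair alteration; the reported value is growth inhibition normalised to vehicle treatment.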

A short description of assay [2]: NCI Yeast Anticancer Drug Screen. Data for the mec2-1 strain (AID 157). The conditions noted are these: S. cerevisiae mec2-1 strain, stronger effect = higher value. Put shortly: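 Compounds were applied to mec2-1 yeast cells. Their growth was then compared with that of vehicle-treated cultures to give growth inhibition.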
A short description of assay [3]: NCI Yeast Anticancer Drug Screen. Data for the sgs1 mgt1 strain (AID 161).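 Also: 0% = growth of cultures given vehicle only.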 The settings on record: S. cerevisiae sgs1 mgt1 strain, stronger effect = higher value. Put shortly:
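Compounds are added to genetically altered yeast, and growth is compared with cultures given vehicle alone to give percent inhibition.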

A short description of assay [4]: NCI Yeast Anticancer Drug Screen. Data for the bub3 strain (AID 167). The settings on record: S. cerevisiae bub3 mutant strain, stronger effect = higher value. Put shortly: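 Growth of a checkpoint-deficient yeast mutant is measured after compound exposure. Values represent inhibition relative to vehicle.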
A short description of assay [5]: NCI Yeast Anticancer Drug Screen. Data for the wt2 strain (AID 169).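 Also: 0% = growth of vehicle-treated yeast cultures.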 The conditions noted are these: S. cerevisiae wt2 strain growth inhibition, stronger effect = higher value. The essentials: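 Growth of compound-treated yeast is measured and expressed as inhibition relative to vehicle-only controls.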
Assay [6] can be described thus: NCI Yeast Anticancer Drug Screen. Data for the cln2 rad14 strain (AID 165).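 Also: 0% = growth equal to vehicle treated cultures.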 The conditions noted are these: S. cerevisiae cln2 rad14 strain, stronger effect = higher value. Put shortly: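 Strain: cln2 rad14 yeast, altered in cell cycle control and DNA damage repair. Read-out: growth inhibition vs vehicle.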
A short description of assay [7]: NCI Yeast Anticancer Drug Screen. Data for the mlh1 rad18 strain (AID 175). The conditions noted are these: S. cerevisiae mlh1 rad18 strain growth inhibition, stronger effect = higher value. Put shortly:
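A repair-deficient yeast strain is exposed to test compound, and growth is scored relative to vehicle-treated controls.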

Setting [8] is: at 5.0 µM (retest, dose inferred, filed as 0.5).
Setting [9] is: at 50.0 µM (retest, dose inferred, filed as 5.0).

In the case of `OC(CF)(c1ccc(Cl)cc1)c1ccc(Cl)cc1`, the growth inhibition in assay [1] (setting [8]) was 37% (inactive); in assay [1] (setting [9]) it was 74% (active); in assay [1] (at 50.0 µM), 90.3% (active); in assay [2] (setting [8]), 24% (inactive); in assay [2] (setting [9]) it was 75% (active); in assay [2] (at 50.0 µM), 92.5% (active). Also, the growth inhibition in assay [3] (setting [8]) is 6% (inactive); in assay [3] (setting [9]), 91% (active); in assay [3] (at 50.0 µM) it was 92.8% (active); in assay [4] (setting [8]), 1% (inactive); in assay [4] (setting [9]), 91% (active); in assay [4] (at 50.0 µM) it was 91% (active). Moreover, the growth inhibition in assay [5] (at 1.2 µM) was 16% (inactive); in assay [5] (at 3.7 µM), 16% (inactive); in assay [5] (at 11.0 µM) it was 17% (inactive); in assay [5] (at 33.0 µM), 93% (active); in assay [5] (at 100.0 µM), 99% (active).
As to `O=C1C=CC(=O)C(c2ccc3ccccc3c2)=C1`, the growth inhibition in assay [1] (setting [8]) is 90% (active); in assay [1] (setting [9]), 98% (active); in assay [1] (at 50.0 µM), 99% (active); in assay [2] (setting [8]), 96% (active); in assay [2] (setting [9]) it was 99% (active); in assay [2] (at 50.0 µM), 99.1% (active). The growth inhibition was 85% (active) in assay [3] (setting [8]); 99% (active) in assay [3] (setting [9]); 99.2% (active) in assay [3] (at 50.0 µM); 73% (active) in assay [6] (setting [8]); 98% (active) in assay [6] (setting [9]); 98.8% (active) in assay [6] (at 50.0 µM). Further, the figures for the growth inhibition in assay [7] (setting [8]), in assay [7] (setting [9]) and in assay [7] (at 50.0 µM) were 97% (active), 99% (active) and 99% (active), respectively.
Consider `Cc1nc2c(nc1C)C(=O)c1ccccc1C2=O`, for which the growth inhibition in assay [1] (setting [8]) was 19% (inactive); in assay [1] (setting [9]), 98% (active); in assay [1] (at 50.0 µM), 85.9% (active); in assay [2] (setting [8]) it was 14% (inactive); in assay [2] (setting [9]), 99% (active); in assay [2] (at 50.0 µM), 82.4% (active). In addition, the growth inhibition was 22% (inactive) in assay [3] (setting [8]); 97% (active) in assay [3] (setting [9]); 71.4% (active) in assay [3] (at 50.0 µM); 30% (inactive) in assay [4] (setting [8]); 99% (active) in assay [4] (setting [9]); 67.3% (inactive) in assay [4] (at 50.0 µM). Moreover, the growth inhibition in assay [7] (setting [8]) was 27% (inactive); in assay [7] (setting [9]), 99% (active).
As for `COC(=O)C#CC(=O)OC`, the growth inhibition in assay [1] (setting [8]) is 14% (inactive); in assay [1] (setting [9]), 96% (active); in assay [1] (at 50.0 µM), 32% (inactive) and -2.9% (inactive); in assay [2] (setting [8]) it was 14% (inactive); in assay [2] (setting [9]), 99% (active); in assay [2] (at 50.0 µM), 9.8% (inactive) and 77.9% (active). For the same molecule, the growth inhibition in assay [3] (setting [8]) is -15% (inactive); in assay [3] (setting [9]), 84% (active); in assay [3] (at 50.0 µM), 7.05% (inactive) and 45% (inactive); in assay [4] (setting [8]), -18% (inactive); in assay [4] (setting [9]), 99% (active); in assay [4] (at 50.0 µM), 0.8% (inactive) and 74% (active). The growth inhibition in assay [7] (setting [8]) is -2% (inactive); in assay [7] (setting [9]), 98% (active); in assay [7] (at 50.0 µM), 21.8% (inactive) and 49.8% (inactive).
Turning to `CCCCCCC(CCCCCCCCCCC(=O)OCC(CC)CC)OC(=O)CC` (stereo not given), the growth inhibition in assay [1] (setting [8]) is -4% (inactive); in assay [1] (setting [9]), -4% (inactive); in assay [1] (at 50.0 µM) it was 21.2% (inactive); in assay [2] (setting [8]), -3% (inactive); in assay [2] (setting [9]) it was -6% (inactive); in assay [2] (at 50.0 µM) it was 7.9% (inactive). Moreover, the growth inhibition was -2% (inactive) in assay [6] (setting [8]); -13% (inactive) in assay [6] (setting [9]); 21.4% (inactive) in assay [6] (at 50.0 µM); -3% (inactive) in assay [4] (setting [8]); -5% (inactive) in assay [4] (setting [9]); -6.9% (inactive) in assay [4] (at 50.0 µM). In addition, the results for the growth inhibition in assay [7] (setting [8]), in assay [7] (setting [9]) and in assay [7] (at 50.0 µM) were -3% (inactive), -6% (inactive) and 39.5% (inactive), respectively.
As for `Cc1cc(NS(=O)(=O)c2ccc(N=Nc3cc(N=Nc4ccc(S(=O)(=O)Nc5cc(C)nc(C)n5)cc4)c4c(NC(=O)C(Cl)Cl)cccc4c3OC(=O)C(Cl)Cl)cc2)nc(C)n1` (tested in a mixture with another compound), the growth inhibition in assay [1] (setting [8]) was 16% (inactive); in assay [1] (setting [9]) it was 76% (active); in assay [1] (at 50.0 µM) it was 29.9% (inactive) and 73.2% (active); in assay [2] (setting [8]) it was 15% (inactive); in assay [2] (setting [9]), 92% (active); in assay [2] (at 50.0 µM) it was -17.1% (inactive) and 81.5% (active). Moreover, the growth inhibition in assay [3] (setting [8]) was 8% (inactive); in assay [3] (setting [9]), 79% (active); in assay [3] (at 50.0 µM) it was -23.1% (inactive) and 69.2% (inactive); in assay [4] (setting [8]) it was 21% (inactive); in assay [4] (setting [9]) it was 90% (active); in assay [4] (at 50.0 µM), -21.5% (inactive) and 77.2% (active). Further, the growth inhibition is 21% (inactive) in assay [7] (setting [8]); 70% (active) in assay [7] (setting [9]); -56.5% (inactive) and 81.5% (active) in assay [7] (at 50.0 µM).
For the molecule `Oc1ccccc1C=Nc1ccccc1N=Cc1ccccc1O`, the growth inhibition is -16% (inactive) and -2% (inactive) in assay [1] (setting [8]); 68% (inactive) and 96% (active) in assay [1] (setting [9]); 85% (active) and 81.4% (active) in assay [1] (at 50.0 µM); -34% (inactive) and -4% (inactive) in assay [2] (setting [8]); 98% (active) and 85% (active) in assay [2] (setting [9]); 78.9% (active) and 89% (active) in assay [2] (at 50.0 µM). Besides, the growth inhibition in assay [6] (setting [8]) is 7% (inactive) and -12% (inactive); in assay [6] (setting [9]), 39% (inactive) and 95% (active); in assay [6] (at 50.0 µM), 59.5% (inactive) and 8.6% (inactive); in assay [4] (setting [8]), 14% (inactive) and -3% (inactive); in assay [4] (setting [9]), 52% (inactive) and 86% (active); in assay [4] (at 50.0 µM), 67% (inactive) and 87.2% (active). In addition, the growth inhibition was -17% (inactive) and -4% (inactive) in assay [7] (setting [8]); 98% (active) and 97% (active) in assay [7] (setting [9]); 76.3% (active) and 93% (active) in assay [7] (at 50.0 µM).
For `Nc1ccc2c(ccc3ccc4ccccc4c32)c1`, the growth inhibition is -6% (inactive) in assay [1] (setting [8]); 93% (active) in assay [1] (setting [9]); 96.7% (active) in assay [1] (at 50.0 µM); -8% (inactive) in assay [2] (setting [8]); 98% (active) in assay [2] (setting [9]); 96.8% (active) in assay [2] (at 50.0 µM). In addition, the growth inhibition in assay [6] (setting [8]) is -7% (inactive); in assay [6] (setting [9]), 96% (active); in assay [6] (at 50.0 µM), 95.5% (active); in assay [4] (setting [8]), -6% (inactive); in assay [4] (setting [9]) it was 97% (active); in assay [4] (at 50.0 µM), 96.7% (active). The growth inhibition in assay [7] (setting [8]) is 17% (inactive); in assay [7] (setting [9]), 97% (active); in assay [7] (at 50.0 µM) it was 95.6% (active).
Turning to `COC1OC(C(O)CO)C(O)C(O)C1O` (stereo not given), the growth inhibition was 13.7% (inactive) [middle of 4 runs] in assay [2] (at 50.0 µM), 12.2% (inactive) [middle of 4 runs] in assay [3] (at 50.0 µM) and 25.1% (inactive) [middle of 4 runs] in assay [7] (at 50.0 µM).
Turning to `COc1nc2nc(C(O)C(O)CO)cnc2c(=O)n1C` (stereo not given), the growth inhibition in assay [1] (at 50.0 µM) was -5.55% (inactive) [middle of 4 runs]; in assay [2] (at 50.0 µM), -6.55% (inactive) [middle of 4 runs]; in assay [3] (at 50.0 µM), -5.2% (inactive) [middle of 4 runs]; in assay [4] (at 50.0 µM), 7.15% (inactive) [middle of 4 runs].
For `NC(CSCc1ccccc1)C(=O)O` (stereo not given), the figures for the growth inhibition in assay [4] (at 50.0 µM) and in assay [7] (at 50.0 µM) were -6% (inactive) [middle of 4 runs] and 0.9% (inactive) [middle of 4 runs], respectively.

These data come from PubChem BioAssay (NCI).
